Measurements as given in PubChem BioAssay (NCATS).
Results filed as inconclusive are left out. Where a call stands in place of a potency, no number is given. Active and inactive are the calls of the source. Calls follow the shape of the dose curve; as a rule, active = well fitted inhibition curve with a large enough effect; inconclusive = small, poorly fitted or top-dose-only effect, or effect the other way; inactive = flat fitted curve, though single readings scatter.

What follows are molecules tested against Ubiquitin carboxyl-terminal hydrolase 2 (Homo sapiens) (UniProt O75604) (assay: qHTS Validation Assay for Inhibitors of Ubiquitin-specific Protease USP2a Using CHOP2 as the Reporter (AID 463106)). Settings: USP2a cleavage of CHOP2 reporter, enzymatic; series mostly up to 38.3 µM.
Description: NIH Molecular Libraries Screening Centers Network [MLSCN]
NIH Chemical Genomics Center [NCGC]
PI Name: Nicholson, Ben. Progenra Inc, Malvern, PA
Homeostasis of cellular proteins is maintained through a combination of synthesis and degradation. The pathway that accounts for the majority of protein degradation is the ubiquitin-proteasomal pathway. Ubiquitin (Ub) is highly conserved in all cells and the generation of a multi-Ub chain typically targets proteins for degradation by the proteasome. However, ubiquitination is highly reversible and dynamic. Deubiquitination, the reverse process, is catalyzed through the action of enzymes referred to as isopeptidases or deubiquitinating enzymes (DUBs). This group of enzymes is collectively responsible for maintaining adequate pools of free ubiquitin and regulating the ubiquitination status of cellular proteins. The class of DUBs referred to as the ubiquitin-specific proteases (USP) family functions endoproteolytically to cleave Ub chains from a wide range of protein substrates. USP2a deubiquitinates fatty acid synthase (FASN) which has recently been identified as an emerging oncology target. To identify inhibitors of USP2a a cell-free assay was employed.
The reporter enzyme chosen is an enterokinase called CHOP2, which is activated when the Ub is cleaved by USP2. The free and now activated reporter can subsequently act on its reporter substrate. […] The assay was developed by Progenra, Inc. and has been licensed for sale by LifeSensors, Inc. as Ub-CHOP2-Reporter-Kit (#PR1101).
NCGC Assay Protocol Summary:
The assay buffer, prepared fresh at the day of the assay, contains 20mM Tris-HCl pH 8.0, 2mM CaCl2, 2mM beta-Mercaptoethanol, 0.05% CHAPS. 3ul of 20nM (10nM final) USP2 core, which is stored on ice, is dispensed into a medium-binding black solid Kalypsys 1,536 well plate using the Kalypsys dispenser. The assay plate is then pinned with 23nL compound with the Kalypsys pintool in columns 5-48. The controls are pinned as follows: column 1 two-fold dilutions of 2M NEM in duplicate; column 2 2M NEM (final concentration 38.2mM); column 3&4 DMSO. The assay plate is incubated at RT for 30min. Subsequently, 1.5uL of 100nM (25nM final) Ub-CHOP2 and 1.5uL of 100nM (25nM final) Reporter Substrate (both stored on ice and protected from light) were dispensed into the plate using the Kalypsys dispenser. Plates were read after 60min RT incubation on a ViewLux (Perkin Elmer) plate reader using the following wavelengths Ex 485nm /Em 531nm.
Data were normalized to the to AC100 inhibition (NEM). Concentration-response curves were fitted to the normalized data and the concentration-response curves were then classified based on curve quality (r2), response magnitude and degree of measured activity. The time zero reading was used to flag fluorescence artifacts.
Keywords: ubiquitination, deubiquitination, proteases, profluorescent, MLSMR, MLPCN, NIH Roadmap, qHTS, NCGC

Chain of Ubiquitin carboxyl-terminal hydrolase 2 (Homo sapiens) (O75604 whole entry, looked up): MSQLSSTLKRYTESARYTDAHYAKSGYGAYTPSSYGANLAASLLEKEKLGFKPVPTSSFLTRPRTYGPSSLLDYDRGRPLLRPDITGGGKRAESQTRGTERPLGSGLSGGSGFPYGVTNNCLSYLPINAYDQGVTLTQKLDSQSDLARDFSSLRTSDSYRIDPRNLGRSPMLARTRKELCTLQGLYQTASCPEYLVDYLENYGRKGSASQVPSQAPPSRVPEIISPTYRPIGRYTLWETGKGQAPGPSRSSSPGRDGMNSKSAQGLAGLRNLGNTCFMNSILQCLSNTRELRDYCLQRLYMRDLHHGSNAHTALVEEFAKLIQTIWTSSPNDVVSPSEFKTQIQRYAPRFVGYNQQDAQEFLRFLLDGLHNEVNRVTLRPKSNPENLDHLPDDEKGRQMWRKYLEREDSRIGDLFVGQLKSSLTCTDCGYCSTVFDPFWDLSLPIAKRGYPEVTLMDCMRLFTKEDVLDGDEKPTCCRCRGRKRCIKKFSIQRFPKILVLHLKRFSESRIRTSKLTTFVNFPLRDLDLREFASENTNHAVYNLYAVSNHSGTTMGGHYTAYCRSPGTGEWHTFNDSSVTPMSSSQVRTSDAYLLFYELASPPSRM

Row | SMILES | Potency
1 | O=[N+]([O-])c1cccc2cn[nH]c12 | inactive
2 | CSC(N)=NCCC[C@H](N)C(=O)O | inactive
3 | CCCCCCCC/C=C\CCCCCCCC(=O)NCCc1ccc(O)c(O)c1 | inactive
4 | C=CCn1c(=O)c2c(nc(-c3ccc(S(=O)(=O)O)cc3)n2C)n(C)c1=O | inactive
5 | O=C(O)CCC/C=C\C[C@@H]1[C@@H](/C=C/[C@H](O)C2Cc3ccccc3C2)[C@@H](F)C[C@@H]1O | inactive
6 | CSc1nc(N)c2ncn([C@@H]3O[C@H](COP(=O)(O)OP(=O)(O)O)C(O)[C@H]3O)c2n1 (stereo not given in full) | inactive
7 | NC/C=C\C(=O)O | inactive
8 | C=C1C[C@@]23CC[C@H]4[C@@](C)(CCC[C@@]4(C)C(=O)O)[C@@H]2CC[C@]1(O)C3 | inactive
9 | Nc1nc2c(cnn2CCc2ccccc2)c2nc(-c3ccco3)nn12 | inactive
10 | CN1CC(O)C(O)C(O)C1CO (stereo not given) | inactive
11 | N=C(N)SCCc1cnc[nH]1 | inactive
12 | N#Cc1cc2nc(O)c(O)nc2cc1[N+](=O)[O-] | inactive
13 | CNCCNS(=O)(=O)c1cccc2cnccc12 | inactive
14 | Nc1ncnc2c1nc(Br)n2C1OC2COP(=O)(O)O[C@@H]2C1O (stereo not given in full) | inactive
15 | CC(C)NC[C@H](O)COc1cccc2ccccc12 | inactive
16 | OC[C@H]1O[C@@H](n2cnc3cncnc32)[C@H](O)[C@@H]1O | inactive
17 | CCSC(=N)N | inactive
18 | CCn1c(=O)[nH]c2cc(Cl)c(Cl)cc21 | inactive
19 | C=C1C[C@@]23CC[C@H]4[C@@](C)(CCC[C@@]4(C)C(=O)OC4OC(CO)C(O)C(O)C4O)[C@@H]2CC[C@]1(OC1OC(CO)C(O)C(O)C1OC1OC(CO)C(O)C(O)C1O)C3 (stereo not given in full) | inactive
20 | O=c1[nH]c2ccccc2c2ccccc12 | inactive

Row | SMILES | Potency
21 | Nc1ncnc2c1nc(Sc1ccc(Cl)cc1)n2[C@H]1OC2COP(=O)(O)O[C@@H]2C1O (stereo not given in full) | inactive
22 | C=CC1(C)CC(=O)C2(O)C(C)(O1)C(OC(C)=O)C(O)C1C(C)(C)CCC(O)C12C (stereo not given) | inactive
23 | CC1CCN=C(N)S1 (stereo not given) | inactive
24 | CC[C@@H]1Cc2cc(O)ccc2C2=C1c1ccc(O)cc1C[C@H]2CC | inactive
25 | CO/N=C(\C(=O)N[C@@H]1C(=O)N2C(C(=O)O)=C(CSc3nc(=O)c(O)nn3C)CSC12)c1csc(N)n1 (stereo not given in full) | inactive
26 | Cc1nc2c(OCc3ccccc3)cccn2c1CC#N | inactive
27 | NC(=O)CNCCC(c1ccccc1)c1ccccc1 | inactive
28 | CCN1C(=O)C=CC1=O | inactive
29 | C[C@H]1CC2C3CCC4=CC(=O)C=C[C@]4(C)[C@@]3(Cl)[C@@H](O)C[C@]2(C)[C@@]1(O)C(=O)CO (stereo not given in full) | inactive
30 | N#CC(C#N)=C(N)/C(C#N)=C/c1ccc(O)cc1 | inactive
31 | O=C(O)C1CCCNC1 (stereo not given) | inactive
32 | N=C(N)SCCN | inactive
33 | c1ccc2c(c1)CC(N1CCN(c3cccc4c3OCCO4)CC1)C2 | inactive
34 | Nc1ccc(N2C(=O)c3ccccc3C2=O)c(Cl)c1 | inactive
35 | COc1cc([C@@H]2c3cc4c(cc3[C@H](O)C3COC(=O)[C@@H]32)OCO4)cc(OC)c1OC (stereo not given in full) | inactive
36 | N[C@@H](CS(=O)O)C(=O)O | inactive
37 | CC#CCOC(=O)c1c(C)nc2sc3c(c2c1N)CCC(O)C3 (stereo not given) | inactive
38 | NOCC(=O)O | inactive
39 | NC(Cc1cccc(-c2ccccc2CP(=O)(O)O)c1)C(=O)O (stereo not given) | inactive
40 | NC1C=CC=C(C(=O)O)C1 (stereo not given) | inactive
